# Screening results from PubChem BioAssay.
# IL-1B inflam inh: qHTS for Inhibitors of Inflammasome Signaling: IL-1-beta AlphaLISA Primary Screen. THP-1 LPS/ATP IL-1B secretion, AlphaLISA, 16 h; stronger effect = lower value. activity change, % at 57.5 µM. actives 4.7% (n = 360,000); in the data active = activity change below about -50%; inconclusive = mostly about -30% to -49%; also: % is scaled to controls: 0 for no effect and ±100 for the full control effect
#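 Secreted IL-1B measured by AlphaLISA bead assay after 16 h compound exposure of THP-1 cells; compounds (final up to 57.5 uM) added 1 h before LPS (250 ng/mL) and ATP (1.25 mM) stimulation; lower signal means less secretion.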
# KB-3-1 tox: qHTS assay for MDR1-selective chemotherapeutics: Primary screen using the parental adenocarcinoma cell KB-3-1. actives 1.4% (n = 400,000). KB-3-1 viability, CellTiter-Glo ATP luminescence, 72 h. Potency, µM (titrated, usually from 46.1 µM), hits mostly cytotoxic; also: potency is read from the fitted curve at half-maximal effect; % is scaled to controls: 0 for no effect and ±100 for the full control effect; nearly all actives have a fitted effect of over 60% in size
#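 Using CellTiter-Glo luminescence, growth of non-resistant KB-3-1 adenocarcinoma cells is assessed 72 h after pin-tool compound addition at 37 °C. Normalized responses across the concentration series yield fitted curves.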
# MCF10A rereplic: A quantitative high throughput screen for small molecules that induce DNA re-replication in MCF 10a normal breast cells. MCF 10A DNA re-replication, Hoechst nuclear intensity, 48 h. AID 624296, 2012. Potency, µM (top dose mostly 46.1 µM), for the others: top-dose activity, positive = re-replication, actives largely listed as activators. actives 2.9% (n = 350,000); also: potency is read from the fitted curve at half-maximal effect; % of control where 0% means no effect; nearly all actives have a fitted effect of over 50% in size
# SW480 rerep: A quantitative high throughput screen for small molecules that induce DNA re-replication in SW480 colon adenocarcinoma cells | actives 1.8% (n = 340,000) | Potency, µM (series often up to 46.1 µM), inactives show at the top dose re-replication activation, actives largely listed as activators | SW480 DNA re-replication, Hoechst DNA content imaging, 48 h | AID 624297, 2012; also: potency is read from the fitted curve at half-maximal effect; % of control where 0% means no effect; nearly all actives have a fitted effect of over 55% in size
#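 SW480 cells exposed to compounds for 48 hr at 37 C, 5% CO2, then Hoechst-stained 40 min. Nuclear DNA content imaged by fluorescence scanning (405 nm excitation, 500-530 nm emission); re-replication scored as increased high-intensity nuclei.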
# KB-V1 MDR tox: qHTS assay for MDR1-selective chemotherapeutics: Primary screen using the drug-selected MDR subline cells KB-V1; AID 1347076, 2019; KB-V1 MDR cells viability, CellTiter-Glo, 72 h; Potency, µM (series often up to 46.1 µM), most hits filed as cytotoxic; actives 3.4% (n = 400,000); also: potency is read from the fitted curve at half-maximal effect; % is scaled to controls: 0 for no effect and ±100 for the full control effect; nearly all actives have a fitted effect of over 60% in size
#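 qHTS viability screen in drug-selected KB-V1 MDR cells: 72 h compound treatment at 37 degrees C, ATP luminescence end point.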
# An asterisk follows results filed as active; i = inactive; ? = inconclusive; . = not tested or not shown. Most compounds without a hit are left out; they make up all but 9.9% or so of the library. Unless noted, calls follow the shape of the dose curve; as a rule, active = well fitted curve in the direction sought with a large enough effect; inconclusive = small, poorly fitted or top-dose-only effect, or another doubt; inactive = no such curve, though single readings can be large; an effect the other way counts as inactive or inconclusive.
SMILES,IL-1B inflam inh,KB-3-1 tox,MCF10A rereplic,SW480 rerep,KB-V1 MDR tox
O=C(NCCS(=O)(=O)c1ccc(Br)cc1)c1ccc(Cl)cc1Cl,-10,i,1%,7%,i
COc1ccc(-c2cc(-c3nnc(COC(=O)CC4CC5CCC4C5)o3)c3ccccc3n2)cc1OC (stereo not given),0,?,?,2.6µM*,9.2µM*
COc1cc(C2C(C#N)=C(N)OC3=C2C(=O)CCC3)c([N+](=O)[O-])cc1OC (stereo not given),9,i,0%,-12%,i
O=C(Nc1ccc(S(=O)(=O)N2CCN(Cc3ccccc3)CC2)cc1)c1cnccn1,0,10µM*,4%,-3%,2.3µM*
Cc1cc(Nc2ccccc2C(=O)O)n(-c2cccc(Cl)c2)n1,52,i,-1%,5.2µM*,i
CCN1CCN(c2cc(N3CCc4ccccc4C3)c(F)cc2[N+](=O)[O-])CC1,-104*,i,?,?,?
COc1ccc(S(=O)(=O)/N=C2/NC(=O)/C(=C/c3ccco3)S2)cc1,0,i,-1%,10%,i
C=CCOc1ccc(C[C@H](N)C(=O)NC[C@H]2O[C@@H](n3cc(C)c(=O)[nH]c3=O)C[C@@H]2O)cc1,28,i,.,.,i
CCc1ccc(C2=CSC3=NCCN23)cc1,-8,i,4%,-29%,i
Cc1ccc(C(=O)OCC(=O)NC(=O)NCc2ccccc2)cc1C,8,i,10µM*,4%,i
CCOc1ccccc1NC(=O)C1CCC(CNS(=O)(=O)c2ccc3c(c2)CCCC(=O)N3)CC1 (stereo not given),.,?,.,.,i
c1ccc(-c2nnc(C3CC(c4ccncc4)=NO3)o2)cc1 (stereo not given),25,i,-6%,-7%,i
O=C1NC(=O)C2(CCCCC2C2CCCCC2)N1 (stereo not given),-1,i,-3%,1%,i
Cc1cnc2c(N)cc(C)c(C)c2c1,?,i,.,.,i
Cc1ccc(N2NC(=O)/C(=C\c3cc4c(cc3[N+](=O)[O-])OCO4)C2=O)cc1C,-105*,?,18µM*,0%,i
CCN1CCN(c2ccc(S(=O)(=O)N3CCOCC3)cc2NC(=O)C(C)Oc2ccc(Cl)cc2)CC1 (stereo not given),-8,i,16%,-21%,i
COc1ccc(-c2ccc(=O)n(Cc3ccccc3)n2)cc1,2,i,0%,-1%,i
CC1=C(C(=O)N2CCCCCC2)CC(CC(=O)NC2CCCC2)C(=O)N1Cc1ccc(C(C)(C)C)cc1 (stereo not given),-73*,i,.,.,?
Cc1cc(N2CCN(C/C=C/c3ccccc3)CC2)n2ncnc2n1,-21,i,-7%,-11%,9.2µM*
CN(C)c1nc(Cl)nc(N(C#N)CCOc2ccccc2)n1,-86*,i,?,?,i
O=C(O)c1cc(-c2ccc3c(c2)OCO3)nc2ccc(Cl)cc12,i,i,?,?,i
O=c1c(Cc2ccc(Cl)cc2Cl)c(O)ccn1CC(F)(F)F,0,i,-4%,-19%,i
CCNC(=O)NC(=O)C(C)OC(=O)c1oc2ccccc2c1CSC1CCCCC1 (stereo not given),20,i,10%,-3%,13µM*
CCOC(=O)Nc1cccc(OCC(=O)Nc2ccccc2OC)c1,-12,i,28%,1%,21µM*
N=c1oc2ccc3ccccc3c2cc1C(N)=S,6,i,12µM*,?,i
SMILES,IL-1B inflam inh,KB-3-1 tox,MCF10A rereplic,SW480 rerep,KB-V1 MDR tox
CCc1cccc(CC)c1NC(=O)CSc1nnc(C2CC2)n1C,-9,?,-17%,-12%,i
OCCNc1nc(NCc2ccccc2)c2ccccc2n1,-99*,?,0%,-1%,i
Cc1nc(-c2ccc(S(=O)(=O)NCc3ccc(OC(C)C)cc3)cc2)co1,.,i,.,.,i
Cc1ccc(COc2ccc(-c3nnco3)cc2)cc1,?,i,-3%,-1%,i
CC(=O)Nc1nc(-c2ccc3c(c2)CCN3C(=O)C2CC2)c(C)s1,-5,?,24%,?,15µM*
Fc1ccc(OCCCCCCN2CCCC2)cc1,19,i,?,-2%,i
Cc1c(Br)c([N+](=O)[O-])nn1CCCC(=O)N1CCN(c2ccccc2)CC1,0,?,-37%,-15%,21µM*
CCn1c(=O)cc(SCC(=O)NCCc2cccc(C)c2)c2ccccc21,.,i,.,.,i
CCOC(=O)c1cnc(Nc2nc3ccccc3o2)nc1C,-12,11µM*,-12%,?,i
O=C(CCl)N1CCN(C(=O)C2COc3ccccc3O2)CC1 (stereo not given),-95*,?,?,?,?
COc1ccc(NC(=O)COC(=O)/C=C/C(=O)OCC(=O)Nc2ccc(OC)c(Cl)c2)cc1Cl,-103*,i,?,?,i
CC1(C(=O)O)CCC2(C)CCC3(C)C(=CC(=O)C4C5(C)CCC(=O)C(C)(C)C5CCC43C)C2C1 (stereo not given),9,i,.,.,i
O=C(/C=C/c1cccc(Br)c1)c1ccc2c(c1)OCO2,-104*,i,?,?,i
COc1ccc(OC)c(NC(=O)CSc2ccnc(=O)[nH]2)c1,.,i,.,.,i
O=C(c1ccc(S(=O)(=O)Nc2ccccc2)cc1)N1CCC1,-8,i,-36%,15µM*,i
CN(C)c1ccc(/C=C/c2cc(N(C)C)nc3ccccc23)cc1,.,0.58µM*,.,.,1.8µM*
O=C(Cc1csc(Nc2nc(=S)[nH]c3ccccc23)n1)N1CCN(c2cccc(Cl)c2)CC1,64,23µM*,?,13%,18µM*
O=c1c2ccccc2nc(/C=C/c2ccccc2)n1CCCO,-17,i,3%,?,?
O=C(Nc1ccnn1C1CCN(Cc2cccc(F)c2F)CC1)C1CCCC1,0,i,0%,-11%,i
O=C(Cn1c(C(=O)N2CCN(C3CCCCC3)CC2)cc2sccc21)c1ccccc1,?,?,1%,-4%,6.5µM*
C=CC[n+]1ccc(/C=C2\C=Cc3cc(C)ccc3N2CC)c2ccccc21,-66*,8.2µM*,?,101%,i
CC(O)CNC(=O)Cc1cc(=O)[nH]c(=O)[nH]1 (stereo not given),29,i,1%,-4%,i
COc1ccc2c(c1)C(=O)[C@@H](O)[C@H](c1ccc(OC)c(Br)c1)O2,22,?,?,12µM*,i
